The values that follow come from PubChem BioAssay (NCI).

A short description of test [1]: NCI Yeast Anticancer Drug Screen. Data for the rad50 strain (AID 155).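 Note: 0% = growth of vehicle-only cultures of the same strain.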 The following applies: S. cerevisiae rad50 strain growth inhibition; at 50.0 µM; active compounds read high. The essentials:
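Genetically altered yeast (DNA repair pathway); compound treatment; growth inhibition vs vehicle ctrl.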

A short description of test [2]: NCI Yeast Anticancer Drug Screen. Data for the mec2-1 strain (AID 157). The settings on record: S. cerevisiae mec2-1 strain, at 50.0 µM, active compounds read high. The essentials:
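Yeast mec2-1 mutant treated with compound. Readout: growth inhibition vs vehicle controls.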

Test [3] can be described thus: NCI Yeast Anticancer Drug Screen. Data for the sgs1 mgt1 strain (AID 161).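 Note: 0% = growth of cultures given vehicle only.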 The settings on record: S. cerevisiae sgs1 mgt1 strain, at 50.0 µM, active compounds read high. The method in brief:
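Mutant yeast exposed to compound; growth scored against vehicle-only wells.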

The nature of test [4]: NCI Yeast Anticancer Drug Screen. Data for the cln2 rad14 strain (AID 165).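 Note: 0% = growth equal to vehicle treated cultures.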 The settings on record: S. cerevisiae cln2 rad14 strain, at 50.0 µM, active compounds read high. The method in brief: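 cln2 rad14 yeast strain; compound exposure; growth inhibition read vs vehicle controls.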
The nature of test [5]: NCI Yeast Anticancer Drug Screen. Data for the bub3 strain (AID 167). The following applies: S. cerevisiae bub3 mutant strain, at 50.0 µM, active compounds read high. The essentials: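 Yeast carrying a defined mutation is treated with each compound, and growth is compared with that of vehicle-exposed cells to give inhibition.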
The nature of test [6]: NCI Yeast Anticancer Drug Screen. Data for the mlh1 rad18 strain (AID 175). The settings on record: S. cerevisiae mlh1 rad18 strain growth inhibition; at 50.0 µM; active compounds read high. The method in brief:
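Yeast w/ defined DNA-repair lesions; compound exposure; growth vs vehicle controls → % inhibition.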

Each structure is given as a SMILES string. The panel holds about 79,000 compounds, 15% with a hit somewhere; the sample as a whole holds those more often. Values without a mark were called inactive. Calls of active or inactive are those of the source. Cut-off read from the data, not from the text of the source: active = growth inhibition above about 70%; inactive = the rest.

On to `Cc1nc(C)c(Cc2ccccc2)o1`, for which the growth inhibition in test [1] is 1.05%; in test [2] it was 20.9%; in test [3] it was 18.1%; in test [4], 27.6%; in test [5], 5.3%; in test [6], 30.7%.
For the molecule `O=C1c2ccc3c([nH]c4ccccc43)c2C(=O)N1c1ccccc1`, the growth inhibition in test [1] was 19.7%; in test [2], -2%; in test [3] it was 21.8%; in test [4] it was 11.9%; in test [5], 13.3%; in test [6] it was 7.35%.
Consider `O=c1n(-c2ccccc2)c(=O)n2n1C1C3C4C3C2C2(F)C4C12` (stereo not given), for which the growth inhibition is -6.95% in test [1]; 14.3% in test [2]; 19.9% in test [3]; 8.6% in test [4]; 7.75% in test [5]; 9.6% in test [6].
For `C(/C=C\c1ccccc1)=Nc1ccccc1`, the growth inhibition was 8% in test [1]; -11.8% in test [2]; -4.55% in test [3]; 9.35% in test [4]; 0.2% in test [5]; 17.1% in test [6].
As to `CCOC(=O)CCCN`, the growth inhibition in test [1] was -8.45%; in test [2], -3%; in test [3], -6.95%; in test [4], 56.7%; in test [5] it was -39.8%; in test [6], -16.1%.
Take `CCc1cccc(CC)c1NC(=O)c1ccccc1Cl`: the growth inhibition is 7.9% in test [1]; 24.6% in test [2]; 31.3% in test [3]; 0.8% in test [4]; 26.1% in test [5]; 26.8% in test [6].
On to `Cc1nc(N)[nH]c(=O)c1CCCN=Cc1ccccc1`, for which the growth inhibition is 8.5% in test [1]; 56.5% in test [2]; 2.8% in test [3]; 18.5% in test [4]; 92.2% (active) in test [5]; 51.1% in test [6].
Consider `CC(C)(C)OC(=O)NCC(O)CNC(=O)OC(C)(C)C`, for which the growth inhibition is -1.25% in test [1]; -6.6% in test [2]; -45.8% in test [3]; -26% in test [4]; -22.9% in test [5]; -24.6% in test [6].
Regarding `CC(=O)NC1C(OCC(=O)NC(C)C(=O)NC(CCC(=O)NCCCCCNc2ccc([N+](=O)[O-])c3[nH]c4ccccc4c(=O)c23)C(N)=O)C(O)C(CO)OC1(C)OCc1ccccc1` (stereo not given), the growth inhibition in test [1] is -7.65%; in test [2] it was -3.35%; in test [3] it was 1.05%; in test [4], 21.2%; in test [5], -12.1%; in test [6], 18.1%.
Turning to `SCCNCc1ccccn1`, the growth inhibition in test [1] is -22.1%; in test [2] it was -36.1%; in test [3], -17.4%; in test [4], 14.3%; in test [5], -37.4%; in test [6], -3.65%.
`N#CC1=C(N)N(c2ccccc2)C(c2ccccc2)C1(C#N)C#N` (stereo not given): the growth inhibition is 6.45% in test [1]; 14.2% in test [2]; -8.3% in test [3]; -4.9% in test [4]; -22.9% in test [5]; -4.75% in test [6].
As for `O=C1NC(N2CCCCC2)=N/C1=C\c1ccco1`, the growth inhibition in test [1] is -11.8%; in test [2], 0.2%; in test [3], 8.35%; in test [4], 13.7%; in test [5], -5.65%; in test [6], -33.8%.
As for `CC(C)=Nn1cnc2nccnc2c1=O`, the growth inhibition was 2.55% in test [1]; -6.05% in test [2]; -14.2% in test [3]; -40% in test [4]; -13.3% in test [5]; -1.6% in test [6].
On to `CCN(CC)c1ccc2cc(-c3nc4ccccc4n3C)c(=O)oc2c1`, for which the growth inhibition in test [1] was 14.8%; in test [2], -6%; in test [3], 2.2%; in test [4], 6.55%; in test [5], 1.35%; in test [6], 14.1%.
With `CCCCCCC1(/C=C/c2ccc(Cl)cc2Cl)OCCCO1`, the growth inhibition was 3.3% in test [1]; 9.1% in test [2]; -5.45% in test [3]; -2.75% in test [4]; 11.8% in test [5]; 3.65% in test [6].
For the molecule `CC(=O)OCC(C)CCC(C)COC(C)=O` (stereo not given), the growth inhibition was -22.2% in test [1]; -9.4% in test [2]; -21.8% in test [3]; -11.4% in test [4]; 0.45% in test [5]; -31.6% in test [6].
Regarding `O=c1cc(O)n(C2=NCCN2)[nH]1`, the growth inhibition in test [1] is -6.45%; in test [2], -23.6%; in test [3] it was -0.2%; in test [4], 16.2%; in test [5], -12.5%; in test [6], -9.95%.
With `Clc1ccccc1N=Cc1ccc(C=Nc2ccccc2Cl)cc1`, the growth inhibition in test [1] is 26.9%; in test [2] it was 23.8%; in test [3], 34%; in test [4] it was 3.3%; in test [5], 38.5%; in test [6], 25.9%.
Take `CC1CC[P+](c2ccccc2)(c2ccccc2)CC1`: the growth inhibition in test [1] is 22.9%; in test [2], 17.4%; in test [3], 30.3%; in test [4], 4.5%; in test [5], 22.1%; in test [6], 32.5%.
`c1ccc(-c2n[nH]c(-c3[nH]nc(-c4ccccc4)c3-c3ccccc3)c2-c2ccccc2)cc1`: the growth inhibition in test [1] is -12.2%; in test [2], 15.3%; in test [3], -12%; in test [4] it was 5.15%; in test [5] it was 7.35%; in test [6], 8.2%.
